Measurements reported in the supplement of paper PMC11577813, “Eurasian spruce bark beetle detects lanierone using a highly expressed specialist odorant receptor, present in several functional sensillum types” (BMC Biology, 2024).
± gives the standard deviation of the averaged measurements.

These molecules were tested on (+)-trans-4-thujanol A-neuron OSN class (assay: net action potential response of A-neuron (blank-subtracted) (spikes/s (Hz)); higher = stronger excitation). Conditions: 10 µg on filter paper; neuron: A neuron (large spike amplitude).
Method: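 Single sensillum recordings from antennal olfactory sensilla of live adult Ips typographus. Each compound was 10 µg in paraffin oil on filter paper, delivered as a 0.5 s puff. Net response = spikes in the first 0.5 s of response minus the 0.5 s pre-stimulus count, doubled to give Hz, with blank response subtracted. Values are for the large-spike A-neuron class of each of seven sensillum types that co-house the lanierone B-neuron; N = 1-4 sensilla, averaged.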

SMILES | net action potential response
C=CCc1ccc(OC)cc1 [Estragole] | 1 ± 2
O=Cc1ccccc1 [Benzaldehyde] | -0.5 ± 1.9
Cc1ccccc1 [Toluene] | 0.5 ± 2.5
